In PubChem BioAssay (NCI) one finds growth data, which are given here for eight molecules.

The panel holds about 83,000 compounds, 20% with a hit somewhere; the sample as a whole holds those more often.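 Single-dose data. Exposure time 48 hours. Values below 10 considered active.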 A number with no mark means an inactive call. Calls of active or inactive are those of the source.

Among the test systems are NCI-H23 lung; NCI-H226 lung; NCI-H322M lung; HOP-62 NSCLC; NCI-H460 lung; HOP-92 NSCLC; NCI-H522 lung; A549/ATCC NSCLC; 786-0 renal; COLO 205 colon; DU-145 prostate; K-562 leukemia; MALME-3M melanoma; MDA-MB-231 breast; RXF 393 renal; SF-268 CNS; SF-295 CNS; SF-539 CNS; UACC-257 melanoma; M14 melanoma.
What all share (assay): NCI-60 one-dose screen, 48 h (100 = growth as untreated, 0 = no growth, -100 = all killed)
Common to all, as to details: 10 µM unless noted

Consider `CC(=O)CCSc1ccc(OC(C)=O)cc1`, for which the growth in the test with NCI-H23 lung was 100%; in the test with NCI-H226 lung, 101%; in the test on NCI-H322M lung it was 103%; in the test with HOP-62 NSCLC it was 98%; in the test with NCI-H460 lung, 106%; with HOP-92 NSCLC, 79.8%. The growth in the test with NCI-H522 lung is 82.3%; in the test on A549/ATCC NSCLC, 88.3%; in the test with 786-0 renal, 100%; in the test with COLO 205 colon, 116%; with DU-145 prostate, 108%; with K-562 leukemia it was 96.1%. For the same molecule, the growth with MALME-3M melanoma was 115%; in the test with MDA-MB-231 breast it was 91.7%; in the test with RXF 393 renal, 109%; with SF-268 CNS, 96.4%; in the test with SF-295 CNS, 105%; in the test on SF-539 CNS, 97.3%. Also, the growth with UACC-257 melanoma is 88.1%; with M14 melanoma, 103%.

As for `COc1cc2c(cc1[N+](=O)[O-])-c1ccc([N+](=O)[O-])cc1/C2=N\O`, the growth with NCI-H23 lung is 88.2%; in the test with NCI-H226 lung, 66%; in the test on NCI-H322M lung, 113%; with HOP-62 NSCLC, 110%; with NCI-H460 lung it was 84%; in the test with HOP-92 NSCLC it was 100%. Besides, the growth is 51.2% in the test with NCI-H522 lung; 83.5% in the test on A549/ATCC NSCLC; 79.6% in the test on 786-0 renal; 79.6% in the test with COLO 205 colon; 120% with DU-145 prostate; 88.7% in the test with K-562 leukemia. Besides, the growth was 116% with MALME-3M melanoma; 87.4% with MDA-MB-231 breast; 79.8% with RXF 393 renal; 89.6% in the test with SF-268 CNS; 77.2% with SF-295 CNS; 84.9% in the test with SF-539 CNS. The growth with UACC-257 melanoma is 97.9%; in the test with M14 melanoma, 93.9%.

As to `Cc1n[nH]c(C)c1-c1c(C)n[nH]c1C`, the growth in the test with NCI-H23 lung is 8.62% (active); in the test with NCI-H226 lung, 56.2%; in the test on NCI-H322M lung, 28.6%; with HOP-62 NSCLC, 34.5%; in the test with NCI-H460 lung it was -35.1% (active); with HOP-92 NSCLC, -3.52% (active). The growth is -8.26% (active) in the test with NCI-H522 lung; 11.9% with A549/ATCC NSCLC; 6.23% (active) with 786-0 renal; -21.6% (active) in the test with COLO 205 colon; 9.47% (active) with DU-145 prostate; 5.03% (active) in the test on K-562 leukemia. Also, the growth was -38.3% (active) with MALME-3M melanoma; -14.5% (active) in the test with MDA-MB-231 breast; -47.8% (active) in the test on RXF 393 renal; 19.1% in the test on SF-268 CNS; 18.8% in the test on SF-295 CNS; -54.6% (active) in the test on SF-539 CNS. Moreover, the results for the growth with UACC-257 melanoma and with M14 melanoma were 39.6% and -4.4% (active), respectively.

As to `O=C(Cc1ccc(/C=C/C(=O)c2ncc[nH]2)cc1)Nc1ccc(C(F)(F)F)cc1`, the growth with NCI-H23 lung was 33.4%; in the test with NCI-H226 lung, 78.9%; with NCI-H322M lung it was 71.5%; in the test on HOP-62 NSCLC, 25.8%; with NCI-H460 lung, 27.1%; in the test with HOP-92 NSCLC it was 70%. In addition, the growth was 54.7% with NCI-H522 lung; 30.8% in the test with A549/ATCC NSCLC; -43.1% (active) with 786-0 renal; 36.3% with COLO 205 colon; 16.5% in the test with DU-145 prostate; 4.21% (active) with K-562 leukemia. Also, the growth in the test with MALME-3M melanoma was 86.2%; in the test on MDA-MB-231 breast it was 32.5%; with RXF 393 renal it was 34%; in the test with SF-268 CNS, 14.4%; in the test with SF-295 CNS, 22.9%; in the test on SF-539 CNS, -10.1% (active). In addition, the values for the growth in the test with UACC-257 melanoma and in the test on M14 melanoma were 82.1% and 25.1%, respectively.

On to `O=C1Nc2ccccc2/C1=N/c1nc(-c2ccc(Cl)cc2)cs1`, for which the growth was 75% in the test on NCI-H23 lung; 64.2% in the test on NCI-H226 lung; 92.6% in the test on NCI-H322M lung; 56% in the test with HOP-62 NSCLC; 67.7% in the test with NCI-H460 lung; 51.5% in the test on HOP-92 NSCLC. Also, the growth is 50.1% with NCI-H522 lung; 49.4% in the test on A549/ATCC NSCLC; 75.6% in the test with 786-0 renal; 63.8% in the test with COLO 205 colon; 75.3% in the test on DU-145 prostate; 48.5% in the test on K-562 leukemia. Further, the growth in the test on MALME-3M melanoma is 81.4%; with MDA-MB-231 breast it was 67.8%; in the test on RXF 393 renal, 64.7%; in the test on SF-268 CNS, 54.1%; with SF-295 CNS it was 81.5%; in the test on SF-539 CNS, 84.5%. The values for the growth in the test with UACC-257 melanoma and with M14 melanoma were 48.9% and 67.8%, respectively.

Consider `COc1cc(C(=O)/C=C/c2c(C)n([O-])c3ccc(Cl)cc3[n+]2=O)cc(OC)c1OC`, for which the growth in the test on NCI-H23 lung is 72%; with NCI-H226 lung, 93.2%; with NCI-H322M lung, 102%; with HOP-62 NSCLC, 82%; with NCI-H460 lung, 83%; in the test with HOP-92 NSCLC it was -31.2% (active). The growth in the test on NCI-H522 lung is -77.3% (active); in the test with A549/ATCC NSCLC, 81.5%; with 786-0 renal, 61.7%; in the test with COLO 205 colon it was 36.4%; in the test on DU-145 prostate, 36.3%; with K-562 leukemia, 1.97% (active). Moreover, the growth is 95.4% in the test with MALME-3M melanoma; 81% with MDA-MB-231 breast; 43.2% with RXF 393 renal; 65.5% with SF-268 CNS; 95% in the test with SF-295 CNS; 73.7% in the test with SF-539 CNS. In addition, the figures for the growth with UACC-257 melanoma and in the test with M14 melanoma were 81.2% and 80.9%, respectively.

As for `C#CC(=O)Nc1cccc(Nc2nc3c(c(NCc4ccccc4)n2)CCCC3)c1`, the growth in the test on NCI-H23 lung is -61.2% (active); in the test on NCI-H226 lung, -31.4% (active); in the test on NCI-H322M lung, -56.9% (active); in the test with HOP-62 NSCLC, -82.8% (active); with NCI-H460 lung, -57.8% (active); with HOP-92 NSCLC, -71.7% (active). The growth was -60.7% (active) in the test on NCI-H522 lung; -48.5% (active) in the test on A549/ATCC NSCLC; -90.3% (active) in the test with 786-0 renal; -68.9% (active) in the test on COLO 205 colon; -85.1% (active) in the test on DU-145 prostate; -22.3% (active) in the test on K-562 leukemia. In addition, the growth in the test with MALME-3M melanoma was -64.1% (active); in the test on MDA-MB-231 breast, -71.7% (active); with RXF 393 renal, -99.5% (active); with SF-268 CNS, -78.5% (active); in the test with SF-295 CNS, -84% (active); in the test on SF-539 CNS, -90.7% (active). The growth in the test with UACC-257 melanoma was -90.6% (active); in the test with M14 melanoma, -88.2% (active).

As for `CN(C)C(=O)c1cc2cnc(Nc3ccc(-c4csc5c(=O)cc(N6CCOCC6)oc45)cc3)nc2n1C1CCCC1`, the growth in the test with NCI-H23 lung is -10.2% (active); in the test on NCI-H226 lung it was 2.17% (active); with NCI-H322M lung, -29% (active); with HOP-62 NSCLC, -30.4% (active); in the test with NCI-H460 lung, -26.4% (active); with HOP-92 NSCLC, -3.68% (active). For the same molecule, the growth with NCI-H522 lung was -65.1% (active); in the test on A549/ATCC NSCLC it was -36.8% (active); in the test on 786-0 renal it was -1.22% (active); with COLO 205 colon, -84.3% (active); in the test with DU-145 prostate it was -97.1% (active); in the test with K-562 leukemia, 2.96% (active). Also, the growth is -67.9% (active) in the test with MALME-3M melanoma; -7.21% (active) in the test on MDA-MB-231 breast; -85.8% (active) in the test on RXF 393 renal; -2.94% (active) with SF-268 CNS; -36.9% (active) in the test on SF-295 CNS; -70.2% (active) in the test with SF-539 CNS. The growth in the test with UACC-257 melanoma was -81.5% (active); in the test on M14 melanoma, -73.4% (active).
